PubChem BioAssay AID1508600 (Functional Genomics Laboratory (NCATS/FGL), 2020)
The whole screen tested about 53,000 sequences, of which about 3,700 (7%) were called active.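 The calls were made as follows: active = gene knockdowns whose robust z-score for IL-1 alpha signal is at least 2 or at most -2, so actives lie on both sides; inactive = the rest.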 The entries come from a sample that favours actives as a whole.

Assay: Components of the Cytosolic LPS Sensing Pathway: Gene Identification via Genome-wide siRNA Screen;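 also: robust z of the log signal after scaling to non-targeting control siRNA wells of the plate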
Details: RAW264.7 macrophages, IL-1a HTRF, actives lie on both sides, screened at 100 nM (by protocol), cells primed 5 h with Pam3CSK4 first
Summary of the method: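 Mouse macrophage line RAW264.7 is transfected with siRNA (100 nM final), grown 48h, primed with TLR ligand Pam3CSK4 5 h and given intracellular LipidA 24 h. IL-1a in supernatant is read by HTRF and viability by luminescence.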

z-score, inactive:
CCCGUAUCUUUUUAGCUAATT against A630038E17Rik 0.35, GGACAUCAUGGACCUGAAGTT against Bmerb1 -0.582, GGAGUUACCUUUCGAUAGGTT against Exoc5 0.648, GGUGUUGUCAGAAGUUUAATT against Slc22a13b 1.8, GGUGAUUCACAUACUUUAUTT against Vps54 0.612, GGGAGAGCUGCUGUUUUUCTT against Rxfp3 1.46, GGACUUCUAGAGAACUUGUTT against 2900092C05Rik -1.7, GGAUGUGUCGGGAAAUGCUTT against Frmd5 -1.7, GGAAUGAGAAGAGAGGAUCTT against Rpp25 -0.239, GUCUUCUCUGCCUGUCUGATT against Lce3c -0.0986, GGAGAAGAUUCCAGAAGCCTT against Tcf15 -1.42, CGACUUCACCUUAUUCCUGTT against Nle1 0.811, CCUGGCUUACAGUACAUGCTT against Adarb1 1.21, CCGUUGCCUGAUAAGUUCUTT against Klf3 0.576, GCUAAAACCCGUUACUUCCTT against Gsta4 0.669, GGAGAAGAAGAUUUUUGGCTT against Gpr108 -0.684, GGCCAGCAAAACAAAUGACTT against Slc34a2 -1.01, GGAUGGUAACCAUCAUAUUTT against Vmn1r54 -0.887, GCAAACGGACACUUGGAAUTT against Hmx1 -0.9, GGAGGGUGAUCUCAUUGAATT against Prkd1 0.479, GGAUGACGAAGCCUAUGAUTT against Nacc2 -1.16, GGAGGCUUUUCAGACCAAGTT against 3830406C13Rik 0.334, CCAGAGUUUUAUAACGGAATT against Olfr1229 0.601, GGCUAUCACACAGCAUAGATT against Rdh7 1.57, GCUCCGGAAAUUGGCAUCATT against Ppp1r10 -1.5, GGCUGUGAAGAACUGGCAGTT against Rnaseh2a 1.85, AAUGGCAUAGGUCCUAUUATT against Tcaim -0.011, GGAAUCCUGGAUUGAGGAATT against Rhod 0.394, GGACAACACAUUUGUGCUCTT against Sh2b2 0.209, GGAAAAUGUAAACAAGUACTT against Xpo5 -0.595, GCUUGAUAGGGAACUUAAUTT against Olfr805 -1.57, GGACCUCAACAUCCAGAGATT against Sema6b -0.217, GGGAGCUGAACACAAACACTT against Trav3-3 0.191, CCAUAGUAUUGAUGUCUGCTT against Nat8f2 0.363, GGCACAAGUUGACCAAUAUTT against Rtn1 -0.263, GGAGGAGUUCCAGAUCCACTT against Pald1 -0.356, GGACUAGAAGAUCUACACUTT against Olfr67 -0.921, GAUGCUAGUGAACCUCAUGTT against Olfr1020 -0.765, GGGAUUGUAUGAGUGCACATT against Coa4 0.657, GGAUCAAGAAUUAAUGUCUTT against Nes -0.349, GGUUCAAGGCAACACUGUGTT against Ankrd13d -1.54, CCGUUAGGUUUUUAUCCAATT against Ube2b 0.193, GGUGGACUCAUUCUAAUACTT against Nudt1 -1.06, CGAAGUGACAAUAAAUCAGTT against Snapc5 -0.0661, GGCCGACAAUUUGUCAGUUTT against Uaca -1.19, CCAGAUGACAAUGAGUCAGTT against Ss18 -0.197, GGAUCAGGAAGGAUUCGGATT against Zfp84 -1.01, GCACUAAUACUAACCAUGGTT against Rhox12 0.788, GCUUUUCAGUCUCAUAGUGTT against Huwe1 0.468, GGGUUUAUGGGCAUGUCCCTT against Adipor2 -0.964, GCACAUUGUCUAGUAGUAATT against Zfp280d -0.622, GGCGUAAAAUUCAAACUCATT against Cr2 1.02, GGAAGGACCAAAGCUUUCUTT against Olfr1123 0.982, GGUACCAUAUCUGUGAACATT against Nrxn3 -1.25, GGACAGCAUGAUCCUACAATT against Smr2 -0.962, GGAAUGCAAUGACAAAUGATT against Kank3 0.198

z-score, active:
CCGUUUUCGCUUUGAGAAATT against Smarcad1 4.47, GGAUCAACAGAGGUUGGCATT against Aldh1a7 -2.03, GAAGACCAAGCUUUGUACUTT against Olfr339 2.28, CGGAUAUGAGAUGAGAAUGTT against Morn4 -2.4, GGCUUUCUUUGCCAUGACCTT against Copg1 -2.93, GGAAGACACUGGUUUCCAATT against 1700067P10Rik 2.62, CGCAUACUGAUGAUAACUATT against Zfp317 2.12, CCCAUGGAAAUCCUCAGUATT against Ctsa -2.1, CGUGAACGUAGAGUUUUCUTT against Fcrl5 3.59, CCUCUCUACAUCCACUACUTT against Pogz 3, GGACACAAGUUUUCAGAUCTT against Elmod2 3.02, GAUGUACGAUCUGGUGGUGTT against Exosc6 2.73, CCUGCUGGGAUUUAUUCAATT against Pmvk 2.52
